Laboratory results from PubChem BioAssay (NCATS).
Results filed as inconclusive are left out. Activity calls are given as the source filed them. Unless noted, the call rests on the fitted dose curve; in most records, active means well fitted curve in the direction sought with a large enough effect; inconclusive means small, poorly fitted or top-dose-only effect, or another doubt; inactive means no such curve, though single readings can be large; an effect the other way counts as inactive or inconclusive.

Tests used:
[1] = qHTS Assay for Lipid Storage Modulators (AID 1519; calls by dose curve; on activity change, negative = inhibition: on the % scale 0 is the no-effect control and ±100 the full control effect); settings: Drosophila S3 cells, BODIPY lipid droplet/cell ratio, laser cytometry, cells loaded with oleic acid
Procedure, shortened: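 Cells seeded at 5,000 per well were treated with compounds over a concentration series and loaded with oleic acid (400 uM, as added). Lipid droplet fluorescence (488 nm excitation, 500-530 nm channel) was read by laser-scanning cytometry and normalized to 20 uM Triacsin C.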

[2] = molecular target: DNA repair nuclease/redox regulator APEX1 (Homo sapiens) (UniProt P27695); assay: qHTS Validation Assay for Inhibitors of the Human Apurinic/apyrimidinic Endonuclease 1 (APE1) (AID 1705;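 further: TAMRA fluorescence gain over two minutes as APE1 cuts a quenched THF abasic duplex; on the % scale 0 is the no-effect control and ±100 the full control effect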)
Chain of DNA repair nuclease/redox regulator APEX1 (Homo sapiens) (P27695 whole entry, looked up): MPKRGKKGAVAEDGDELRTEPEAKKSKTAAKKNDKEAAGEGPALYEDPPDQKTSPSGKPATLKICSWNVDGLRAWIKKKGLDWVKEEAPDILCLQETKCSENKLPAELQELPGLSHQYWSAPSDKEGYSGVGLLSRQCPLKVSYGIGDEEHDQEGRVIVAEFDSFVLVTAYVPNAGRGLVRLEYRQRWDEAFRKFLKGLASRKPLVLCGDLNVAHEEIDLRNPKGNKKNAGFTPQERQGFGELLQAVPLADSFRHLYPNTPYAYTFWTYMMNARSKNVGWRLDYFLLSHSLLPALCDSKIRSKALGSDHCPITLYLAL
Procedure, shortened: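 Substrate: 50 nM final fluorophore/quencher THF-abasic duplex. Enzyme preincubated with compounds 15 min, RT. Progress derived from fluorescence difference, third minus first kinetic read.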

[3] = Counterscreen for APE1 Inhibitors: Fluorescent Dye Displacement Validation Assay (AID 1707);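 further: plate controls were ThO with dsDNA and no compound for no effect and ThO without dsDNA for full effect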
Procedure, shortened: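 Reaction mixture of 250 nM Thiazole Orange and 50 nM double-stranded abasic-site DNA was dispensed, compounds were pin-transferred, and fluorescence was read at endpoint (480 nm ex, 540 nm em). Reduced fluorescence indicated dye displacement by DNA binding.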

[4] = molecular target: Endonuclease 4 (Escherichia coli (strain K12)) (UniProt P0A6C1); assay: Counterscreen for APE1 Inhibitors: qHTS Validation Assay for Inhibitors of Endonuclease IV (AID 1708); further: on the % scale 0 is the no-effect control and ±100 the full control effect
Procedure, shortened: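 Read-out: fluorescence rise (ex 525/em 598 nm) from incision of a TAMRA/BHQ-2 double-stranded THF abasic-site substrate (50 nM), measured kinetically; third-minus-first read difference gave reaction progress. Enzyme 2 nM.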

[5] = qHTS for differential inhibitors of proliferation of Plasmodium falciparum line 7G8 (AID 1815);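 further: potency means the concentration at half of the fitted maximal effect; parasite growth measured after three days of incubation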
[6] = qHTS for differential inhibitors of proliferation of Plasmodium falciparum line GB4 (AID 1816); settings: Potency: Plasmodium falciparum GB4 proliferation inhibition;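 further: potency means the concentration at half of the fitted maximal effect; parasite growth measured after 72 h incubation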
[7] = qHTS for differential inhibitors of proliferation of Plasmodium falciparum line 3D7 (AID 1876); further: potency means the concentration at half of the fitted maximal effect
[8] = qHTS for differential inhibitors of proliferation of Plasmodium falciparum line Dd2 (AID 1882); settings: Potency: Plasmodium falciparum Dd2 proliferation inhibition; further: potency means the concentration at half of the fitted maximal effect; nearly all actives have a fitted effect of over 65% in size
Procedure, shortened: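 RBC culture, 0.3% parasitemia / 2.5% Hct final; cpd added by pin tool in DMSO; 72 h, 37 C, 5% CO2; lysis buffer + SYBR Green I, o/n RT dark; FI 485/535; norm. to artemisinin 0.29 uM and DMSO.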

[9] = qHTS for differential inhibitors of proliferation of Plasmodium falciparum line W2 (AID 1883); settings: Potency: Plasmodium falciparum W2 proliferation inhibition;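 further: potency means the concentration at half of the fitted maximal effect; parasites grown with compound for 72 h before lysis and staining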
[10] = molecular target: ATP-dependent DNA helicase Q1 (Homo sapiens) (UniProt P46063); assay: qHTS Validation Assay for Inhibitors of RecQ-Like Dna Helicase 1 (RECQ1) (AID 2353);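 further: plate controls were DMSO vehicle for no effect and enzyme-free control for full effect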
Chain of ATP-dependent DNA helicase Q1 (Homo sapiens) (P46063 whole entry, looked up): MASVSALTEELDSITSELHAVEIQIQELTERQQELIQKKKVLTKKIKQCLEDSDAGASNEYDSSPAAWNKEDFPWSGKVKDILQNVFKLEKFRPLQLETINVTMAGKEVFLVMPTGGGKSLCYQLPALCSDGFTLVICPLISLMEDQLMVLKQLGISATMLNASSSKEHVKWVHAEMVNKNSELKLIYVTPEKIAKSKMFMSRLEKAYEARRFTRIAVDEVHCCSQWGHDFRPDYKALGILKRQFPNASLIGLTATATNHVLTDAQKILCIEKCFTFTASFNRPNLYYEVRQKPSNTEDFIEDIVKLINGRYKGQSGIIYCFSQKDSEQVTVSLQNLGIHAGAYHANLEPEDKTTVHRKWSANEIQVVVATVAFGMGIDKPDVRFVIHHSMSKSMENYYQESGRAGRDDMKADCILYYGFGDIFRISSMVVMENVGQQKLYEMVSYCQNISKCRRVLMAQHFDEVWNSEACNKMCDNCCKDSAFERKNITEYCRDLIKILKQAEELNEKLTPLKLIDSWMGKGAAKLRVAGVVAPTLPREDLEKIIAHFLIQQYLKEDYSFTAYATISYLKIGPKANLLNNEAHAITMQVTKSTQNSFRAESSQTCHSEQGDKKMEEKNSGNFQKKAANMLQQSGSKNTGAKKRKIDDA
Procedure, shortened: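 RECQ1T1 50 nM; forked duplex (20 bp + 30-nt ss tails) 200 nM, ATP 2 mM final; pH 8.0, 2 mM MgCl2, 2.5 ug/ml poly(dI-dC); 15 min compound preincubation; discontinuous kinetic read over 2 h at RT.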

[11] = molecular target: RecQ-like DNA helicase BLM (Homo sapiens) (UniProt P54132); assay: qHTS Validation Assay for Inhibitors of Bloom's syndrome helicase (BLM) (AID 2364);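 further: plate controls were DMSO vehicle for no effect and enzyme-free control for full effect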
Chain of RecQ-like DNA helicase BLM (Homo sapiens) (P54132 whole entry, looked up): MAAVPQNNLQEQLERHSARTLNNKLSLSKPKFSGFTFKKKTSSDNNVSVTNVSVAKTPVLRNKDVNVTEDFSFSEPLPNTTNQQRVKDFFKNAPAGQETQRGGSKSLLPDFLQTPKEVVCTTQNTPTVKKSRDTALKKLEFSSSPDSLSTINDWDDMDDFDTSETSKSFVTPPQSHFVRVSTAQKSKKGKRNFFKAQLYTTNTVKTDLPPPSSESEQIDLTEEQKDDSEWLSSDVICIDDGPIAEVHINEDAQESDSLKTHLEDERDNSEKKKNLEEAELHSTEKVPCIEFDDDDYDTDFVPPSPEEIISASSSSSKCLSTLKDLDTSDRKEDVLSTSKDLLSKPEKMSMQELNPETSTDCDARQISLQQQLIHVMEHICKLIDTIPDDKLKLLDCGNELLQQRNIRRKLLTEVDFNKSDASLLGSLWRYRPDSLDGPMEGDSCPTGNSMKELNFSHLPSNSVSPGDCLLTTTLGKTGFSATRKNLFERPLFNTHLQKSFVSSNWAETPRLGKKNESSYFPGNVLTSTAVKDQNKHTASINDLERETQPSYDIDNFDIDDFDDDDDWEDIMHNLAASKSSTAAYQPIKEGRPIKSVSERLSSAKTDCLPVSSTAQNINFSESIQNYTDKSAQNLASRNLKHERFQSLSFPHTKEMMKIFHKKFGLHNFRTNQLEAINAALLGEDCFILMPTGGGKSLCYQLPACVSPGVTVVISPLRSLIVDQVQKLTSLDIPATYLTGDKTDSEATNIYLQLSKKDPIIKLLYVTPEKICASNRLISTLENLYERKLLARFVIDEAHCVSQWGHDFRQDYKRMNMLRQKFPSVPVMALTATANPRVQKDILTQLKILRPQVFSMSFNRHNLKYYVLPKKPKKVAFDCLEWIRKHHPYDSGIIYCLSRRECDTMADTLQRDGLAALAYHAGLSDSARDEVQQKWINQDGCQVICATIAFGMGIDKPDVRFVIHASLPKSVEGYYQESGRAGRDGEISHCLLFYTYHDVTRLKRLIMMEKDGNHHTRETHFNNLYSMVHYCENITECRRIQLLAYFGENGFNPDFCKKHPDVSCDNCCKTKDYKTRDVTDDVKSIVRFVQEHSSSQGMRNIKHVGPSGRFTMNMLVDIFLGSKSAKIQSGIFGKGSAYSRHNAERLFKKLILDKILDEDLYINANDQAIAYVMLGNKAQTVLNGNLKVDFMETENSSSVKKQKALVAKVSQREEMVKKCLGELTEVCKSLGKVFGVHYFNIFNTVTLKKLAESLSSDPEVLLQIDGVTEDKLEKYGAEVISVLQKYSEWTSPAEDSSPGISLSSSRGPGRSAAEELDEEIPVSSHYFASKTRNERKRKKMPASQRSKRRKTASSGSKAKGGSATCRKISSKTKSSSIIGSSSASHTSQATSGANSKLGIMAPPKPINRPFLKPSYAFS
Procedure, shortened: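 50 nM BLM preincubated 15 min at room temperature with compound in pH 8.0 Tris buffer containing 2.5 ug/ml poly(dI-dC); started with 200 nM TAMRA/BHQ-2 forked duplex and 2 mM ATP (final). Unwinding read as TAMRA fluorescence increase, two reads 2 h apart.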

[12] = Quantitative high throughput screen for delayed death inhibitors of the malarial parasite plastid, 96 hour incubation (AID 488745);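 further: luciferase-expressing P. falciparum in erythrocytes at 2% hematocrit and 0.1% parasitemia; on the % scale 0 is the no-effect control and ±100 the full control effect; nearly all actives have a fitted effect of over 70% in size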
Procedure, shortened: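 Luciferase-expressing P. falciparum, infected RBCs 2% Hct/0.1% parasitemia (final); 96 h cpd exposure, 37 C, 5% CO2; RPMI 1640 + 0.5% Albumax, bicarbonate, gentamycin. Readout: luminescence loss = growth inhibition.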

[13] = molecular target: Thyrotropin receptor (Homo sapiens) (UniProt P16473); assay: qHTS Assay for Antagonists of the Thyroid Stimulating Hormone Receptor (AID 488980); further: 0% is about no effect
Procedure, shortened: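 Inhibition of TSH-stimulated cAMP accumulation was quantified by homogeneous time-resolved FRET in TSHR-transfected HEK293 cells. Agonist: TSH, 4 nM final (EC80).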

[14] = molecular target: Thyrotropin-releasing hormone receptor (Homo sapiens) (UniProt P34981); assay: qHTS for Small Molecule Agonists and Allosteric Enhancers of Human TRH Receptor: Validation Screen for Agonists (AID 493127;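 active means calcium activation more than 3 SD above the typical response in the agonist read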;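 further: intracellular calcium rise by fluo-8 fluorescence before TRH EC20 addition; 0% is about no effect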); settings: TRH receptor agonist cell assay; at 2 µM; stronger effect = higher value
Chain of Thyrotropin-releasing hormone receptor (Homo sapiens) (P34981 whole entry, looked up): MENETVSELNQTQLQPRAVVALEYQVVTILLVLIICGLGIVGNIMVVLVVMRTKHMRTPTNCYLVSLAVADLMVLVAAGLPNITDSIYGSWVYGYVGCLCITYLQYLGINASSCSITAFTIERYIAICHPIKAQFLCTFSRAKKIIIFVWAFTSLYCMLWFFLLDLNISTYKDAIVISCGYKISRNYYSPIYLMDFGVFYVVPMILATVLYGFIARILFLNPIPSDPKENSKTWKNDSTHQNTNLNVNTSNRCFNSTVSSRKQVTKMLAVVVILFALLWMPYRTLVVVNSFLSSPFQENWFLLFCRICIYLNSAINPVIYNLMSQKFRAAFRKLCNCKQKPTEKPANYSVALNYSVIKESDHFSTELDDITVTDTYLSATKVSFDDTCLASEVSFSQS
Procedure, shortened: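 Read-out: intracellular calcium release measured kinetically by FDSS (fluo-8, ex 480/em 530 nm), 1 reading/s after a 10-cycle baseline. TRHR cells, 2000/well, cultured 18 h at 33.5C, dye-loaded at room temp. Compound-evoked positive calcium signal flags agonists.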

[15] = Validation screen for small molecules that induce DNA re-replication in SW480 colon adenocarcinoma cells (AID 504364); further: 0% is about no effect
Procedure, shortened: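 Read-out: total Hoechst intensity of nuclei by fluorescence scanning imager; hits raise the fraction of nuclei with elevated DNA content. Cells received compound for 48 hr at 37 C before a 40 min stain.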

[16] = molecular target: Voltage-gated inwardly rectifying potassium channel KCNH2 (Homo sapiens) (UniProt Q12809); assay: qHTS Assay for Small Molecule Inhibitors of the Human hERG Channel Activity (AID 588834);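 further: potency means the concentration at half of the fitted maximal effect; lower thallium flux fluorescence means stronger hERG block; nearly all actives have a fitted effect of over 50% in size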
Chain of Voltage-gated inwardly rectifying potassium channel KCNH2 (Homo sapiens) (Q12809 whole entry, looked up): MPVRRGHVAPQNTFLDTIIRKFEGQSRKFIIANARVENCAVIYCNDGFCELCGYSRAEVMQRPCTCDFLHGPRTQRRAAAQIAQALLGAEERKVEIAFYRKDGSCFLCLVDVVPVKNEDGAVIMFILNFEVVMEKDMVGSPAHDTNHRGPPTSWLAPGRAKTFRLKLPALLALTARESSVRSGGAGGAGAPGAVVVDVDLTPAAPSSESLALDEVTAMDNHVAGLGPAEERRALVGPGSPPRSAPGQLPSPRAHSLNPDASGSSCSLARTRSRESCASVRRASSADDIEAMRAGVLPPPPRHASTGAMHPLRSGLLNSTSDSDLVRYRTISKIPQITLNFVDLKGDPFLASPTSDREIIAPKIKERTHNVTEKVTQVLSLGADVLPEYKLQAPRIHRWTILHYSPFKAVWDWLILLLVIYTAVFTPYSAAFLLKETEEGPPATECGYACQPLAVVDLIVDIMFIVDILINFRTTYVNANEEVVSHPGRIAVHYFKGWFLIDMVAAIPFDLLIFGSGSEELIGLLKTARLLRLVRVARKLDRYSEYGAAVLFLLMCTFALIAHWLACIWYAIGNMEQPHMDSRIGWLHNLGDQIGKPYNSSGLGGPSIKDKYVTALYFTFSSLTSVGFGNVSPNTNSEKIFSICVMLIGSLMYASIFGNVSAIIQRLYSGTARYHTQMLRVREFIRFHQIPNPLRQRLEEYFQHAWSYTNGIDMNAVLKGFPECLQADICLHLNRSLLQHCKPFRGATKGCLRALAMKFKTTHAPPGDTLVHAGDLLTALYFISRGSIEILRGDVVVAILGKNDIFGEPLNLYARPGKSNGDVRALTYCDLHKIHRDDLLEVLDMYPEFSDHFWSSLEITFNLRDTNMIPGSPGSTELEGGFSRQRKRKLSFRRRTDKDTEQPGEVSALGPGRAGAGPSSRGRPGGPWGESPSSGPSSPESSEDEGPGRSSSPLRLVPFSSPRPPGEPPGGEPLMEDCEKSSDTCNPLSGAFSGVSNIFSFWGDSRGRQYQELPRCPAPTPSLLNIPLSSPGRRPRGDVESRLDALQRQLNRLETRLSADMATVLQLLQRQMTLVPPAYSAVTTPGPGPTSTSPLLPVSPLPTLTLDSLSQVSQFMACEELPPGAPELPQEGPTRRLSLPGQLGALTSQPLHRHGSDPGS
Procedure, shortened: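 Homogeneous FluxOR thallium flux assay using hERG-expressing U2OS cells (BacMam). Compound treatment about 10 minutes preceded stimulation; reduced fluorescence taken as channel block.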

[17] = P-glycoprotein substrates identified in KB-3-1 adenocarcinoma cell line, qHTS therapeutic library screen (AID 1346986); further: on the % scale 0 is the no-effect control and ±100 the full control effect; nearly all actives have a fitted effect of over 60% in size
Procedure, shortened: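 Viability by CellTiter-Glo after 72 h compound exposure at 37 degree C, 5% CO2. Cytotoxic call: curve class -1.1 to -2.4, maximum response >50%, AC50 < 10 uM, compared across KB-3-1 and P-gp-overexpressing KB-8-5-11.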

[18] = test system: Zika virus NS2B-NS3 protease; assay: Primary screen GU AMC qHTS for Zika virus inhibitors (AID 1347154);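 further: 0% = no-inhibitor control and -100% = no-enzyme control; nearly all actives have a fitted effect of over 70% in size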
Procedure, shortened: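 Unlinked Zika NS2B hydrophilic domain–NS3 protease complex at 25 nM in 10 mM Tris-HCl pH 8.0, 0.01% Tween 20, with an AMC peptide substrate. Fluorescence change (340/450 nm) over 15 min at room temperature, normalized to controls, fitted to 4-parameter Hill.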

[19] = qHTS to identify inhibitors of the type 1 interferon - major histocompatibility complex class I in skeletal muscle: primary screen against the NCATS Mechanism Interrogation Plate v5.0 (MIPE) Libary (AID 1347411);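 further: plate controls were vehicle for no effect and reference inhibitor for full effect; nearly all actives have a fitted effect of over 65% in size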
Procedure, shortened: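 HLA-B HiBit myoblasts, dexamethasone-free medium + 4 ng/ml IFN-b, 24 h compound, 11-pt 1:3 from 46 uM final. Readout: Nano-Glo HiBiT lytic luminescence after 10 min lysis, RT.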

[20] = molecular target: Cytochrome P450 2D6 (Homo sapiens) (UniProt P10635); assay: Cytochrome P450 family 2 subfamily D member 6 (CYP2D6) small molecule antagonists: luciferase biochemical (cell-free) qHTS assay (AID 1645840; active means well fitted curve in the direction sought with a large enough effect in the repeat runs; an effect the other way counts as inactive or inconclusive; further: potency means the concentration at half of the fitted maximal effect; nearly all actives have a fitted effect of over 55% in size)
Chain of Cytochrome P450 2D6 (Homo sapiens) (P10635 whole entry, looked up): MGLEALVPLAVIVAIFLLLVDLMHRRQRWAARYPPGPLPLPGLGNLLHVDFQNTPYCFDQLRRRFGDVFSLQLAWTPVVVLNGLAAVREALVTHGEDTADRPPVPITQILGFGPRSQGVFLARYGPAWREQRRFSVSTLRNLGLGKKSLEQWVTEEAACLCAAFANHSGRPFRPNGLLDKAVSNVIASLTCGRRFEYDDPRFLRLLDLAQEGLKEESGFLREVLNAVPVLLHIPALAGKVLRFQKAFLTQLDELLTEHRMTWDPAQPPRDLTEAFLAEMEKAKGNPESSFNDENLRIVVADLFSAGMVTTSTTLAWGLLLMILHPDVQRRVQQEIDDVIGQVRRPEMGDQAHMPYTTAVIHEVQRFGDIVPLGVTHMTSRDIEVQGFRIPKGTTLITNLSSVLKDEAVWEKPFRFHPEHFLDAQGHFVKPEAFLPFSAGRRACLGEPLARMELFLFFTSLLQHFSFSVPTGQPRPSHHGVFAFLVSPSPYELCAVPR
Procedure, shortened: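 P450-Glo CYP2D6 system: proluciferin substrate converted by enzyme to luciferin, read by luminescence proportional to activity. Enzyme-substrate mix with compound 10 min at room temperature, then NADPH regeneration 1 h before detection reagent.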

[21] = Primary qHTS for inhibitors of nuclear receptor binding SET domain protein 2 (NSD2) in an isogenic RCH-ACV NSD2 p.E1099K mutant (9B) (AID 1645876); further: potency means the concentration at half of the fitted maximal effect; nearly all actives have a fitted effect of over 70% in size
[22] = Primary qHTS for inhibitors of nuclear receptor binding SET domain protein 2 (NSD2) in an RCH-ACV wild type WT cells (2C) (AID 1645877); further: potency means the concentration at half of the fitted maximal effect; nearly all actives have a fitted effect of over 70% in size
[23] = NCATS anti-infectives library activity on HEK293 viability as a counter-qHTS vs the C. elegans viability qHTS (AID 1745854); further: on the % scale 0 is the no-effect control and ±100 the full control effect
Procedure, shortened: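 CellTiter-Glo luminescence, read on a CCD imager, scored viability of HEK293 cells after 24 hr compound exposure at 37C. Library tested in several concentrations, 1:5 steps, up to 41.7 uM; digitonin served as control.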

[24] = NCATS anti-infectives library activity on the primary C. elegans qHTS viability assay (AID 1745855; calls by dose curve)
Procedure, shortened: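 Titration-based screen in worms: eggs hatched overnight in M9, L1 larvae fed TOP10 capsules in S medium with compound, incubated 21 °C for 7 days; fluorescent objects gated by size and intensity at days 0, 3 and 7.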

[25] = molecular target: Glutathione peroxidase 1 (Homo sapiens) (UniProt P07203); assay: Primary qHTS Assay for Inhibitors of Recombinant Selenoprotein Glutathione Peroxidase 1 (GPX1) (AID 1845191); further: on the % scale 0 is the no-effect control and ±100 the full control effect; nearly all actives have a fitted effect of over 65% in size
Chain of Glutathione peroxidase 1 (Homo sapiens) (P07203 whole entry, looked up): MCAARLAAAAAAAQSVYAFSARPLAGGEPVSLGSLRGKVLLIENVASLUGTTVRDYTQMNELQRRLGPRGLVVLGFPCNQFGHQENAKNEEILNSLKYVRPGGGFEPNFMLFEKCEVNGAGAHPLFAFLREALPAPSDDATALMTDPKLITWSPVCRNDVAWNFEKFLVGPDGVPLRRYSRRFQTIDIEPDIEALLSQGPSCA
Procedure, shortened: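 GR-coupled readout: NADPH consumption tracked by fluorescence, ex 340/em 450 nm, at t=0 and after 15 min at RT. Final mix 10 nM GPX1, 1 mM GSH, 0.5 mM CHP, 0.5 mM NADPH, 100 nM GR, 0.01% BSA, following 30 min enzyme–compound preincubation.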

[26] = molecular target: Phospholipid hydroperoxide glutathione peroxidase GPX4 (Homo sapiens) (UniProt P36969); assay: Primary qHTS Assay for Inhibitors of Recombinant Selenoprotein Glutathione Peroxidase 4 (GPX4) (AID 1845192); settings: outcome: dose series up to 50 µM unless noted; further: on the % scale 0 is the no-effect control and ±100 the full control effect; nearly all actives have a fitted effect of over 65% in size
Chain of Phospholipid hydroperoxide glutathione peroxidase GPX4 (Homo sapiens) (P36969 whole entry, looked up): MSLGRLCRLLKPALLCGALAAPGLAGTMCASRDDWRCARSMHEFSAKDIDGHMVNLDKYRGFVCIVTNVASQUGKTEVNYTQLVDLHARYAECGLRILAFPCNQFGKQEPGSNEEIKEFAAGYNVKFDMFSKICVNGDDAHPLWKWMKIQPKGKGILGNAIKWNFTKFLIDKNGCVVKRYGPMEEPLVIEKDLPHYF
Procedure, shortened: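 Steps: GPX4 plus compound, 30 min RT; add GR/GSH/NADPH master mix; start with cumene hydroperoxide; read 340/450 nm fluorescence at 0 and 15 min. Finals were 200 nM GPX4, 1 mM GSH, 0.5 mM CHP, 0.5 mM NADPH, 100 nM GR.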

[27] = qHTS drug screen for cell cycle checkpoint inhibitors in PARPi-resistant BRCA-mutant ovarian cancer cell lines. (AID 1963452; calls by dose curve); settings: PEO1/OlaR viability, CellTiter-Glo luminescence, 96 h, stronger effect = lower value
Procedure, shortened: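 PEO1, PEO4 and PEO1/OlaR ovarian cancer cells, 600 per well, exposed 96 h at 37C to a dilution series. Viability read by CellTiter-Glo luminescence, normalized to DMSO and empty wells; activity summarized as Z-AUC.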

O=S(=O)(NCCNC/C=C/c1ccc(Br)cc1)c1cccc2cnccc12
inactive: activity change, negative = inhibition ([1]; at 57.5 µM (top of the series)) -23.6% | Potency [2] | Potency [3] | Potency [4] | Potency [10] | Potency [11] | Potency [12] | outcome [13] | activation [14] 5.62% | outcome [15] | Potency [17] | Potency [18] | Potency [19] | outcome [23] | Potency [24] | Potency [25] | Potency [26] | Z-AUC [27] 0.684
0.757: Z-AUC ([27]; measured here: PEO4 Z-AUC)
active: Potency [5] 8.91 µM | Potency [6] 12.6 µM | Potency [7] 11.2 µM | Potency [8] 8.91 µM | Potency [9] 5.01 µM | Potency [16] 2.82 µM | Potency [20] 4.77 µM | Potency [21] 16.6 µM | Potency [22] 14.8 µM
-29.8%: max response ([1]; measured here: cell count channel max response)
-49.7%: max response ([1]; measured here: lipid channel max response)
1.26: Z-AUC ([27]; measured here: PEO1 parental Z-AUC)
